The sample as a whole holds a higher share of hits than the screen did.
AMA1 RON2 block – qHTS for Inhibitors of AMA1-RON; Towards Development of Antimalarial Drug Lead: Primary Screen; Plasmodium falciparum AMA1 (3D7) - RON2 peptide interaction; AlphaScreen AMA1-biotinylated RON2 peptide binding; Potency, µM (highest dose often 58.2 µM), for inactives: at the top dose activity change, negative = inhibition, actives largely listed as inhibitors; actives 0.2% (n = 360,000);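 note: potency is the fitted concentration of half-maximal effect; 0% = vehicle wells and -100% = peptide control; nearly all actives have a fitted effect of over 45% in size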
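AMA1 (3D7) with his tag at 25 nM final met compounds first, then biotinylated RON2 peptide at 25 nM; detection used donor plus acceptor beads, 10 µg/mL apiece, read by AlphaScreen after 30 min at room temperature.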
Cycloheximide cs – Cycloheximide Counterscreen for Small Molecule Inhibitors of Shiga Toxin. cell reporter, cycloheximide protein synthesis inhibition counterscreen. max response, %. actives 12% (n = 300,000). AID 2314, 2010; in the data active = max response mostly above about 13%, no sharp cut-off; inactive = mostly below about 14%; note: read at 38.3 µM for the half of the compounds with a filed dose; 0% is about no effect
Shiga inhibitor – A qHTS for Small Molecule Inhibitors of Shiga Toxin; Vero cells, Shiga toxin protein synthesis inhibition reporter; inhibition, % at 38.7 µM; actives 9.2% (n = 290,000); AID 2315, 2010; in the data active = inhibition mostly above about 28%, no sharp cut-off; inactive = mostly below about 43%; note: 0% is about no effect
AmpC no deterg – qHTS Inhibitors of AmpC Beta-Lactamase (assay without detergent); AmpC nitrocefin hydrolysis, absorbance 480 nm, 0.0001% Triton; AID 485341, 2010; P00811; Potency, µM (series often up to 57.1 µM), inactives show top-dose activity change, negative = inhibition, most hits filed as inhibitors; actives 0.52% (n = 330,000);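 note: potency is the fitted concentration of half-maximal effect; plate controls were no compound for no effect and no enzyme for full effect; nearly all actives have a fitted effect of over 20% in size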
Target sequence (P00811 whole entry, looked up): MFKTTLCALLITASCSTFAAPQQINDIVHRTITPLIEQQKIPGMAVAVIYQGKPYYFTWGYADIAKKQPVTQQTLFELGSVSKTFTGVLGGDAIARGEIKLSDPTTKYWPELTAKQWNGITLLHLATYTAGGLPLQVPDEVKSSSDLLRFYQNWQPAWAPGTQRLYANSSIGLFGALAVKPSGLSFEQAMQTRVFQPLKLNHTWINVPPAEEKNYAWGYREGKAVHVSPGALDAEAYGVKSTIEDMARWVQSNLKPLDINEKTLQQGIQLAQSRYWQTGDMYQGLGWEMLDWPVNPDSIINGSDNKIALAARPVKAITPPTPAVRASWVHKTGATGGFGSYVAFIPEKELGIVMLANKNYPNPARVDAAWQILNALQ
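AmpC (5.3 nM in the dispensed reagent) in 20 mM phosphate pH 7.0 with 0.01% (detergent screen) or 0.0001% Triton X-100 was preincubated with compounds for 15 min at room temperature. Nitrocefin was then added from an 800 uM solution, and hydrolysis was followed at 480 nm.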
AmpC detergent – qHTS Inhibitors of AmpC Beta-Lactamase (assay with detergent); AmpC hydrolysis of nitrocefin, absorbance 480 nm, 0.01% Triton; Potency, µM (highest dose often 114 µM), inactives show at the top dose activity change, negative = inhibition, hits mostly inhibitors; P00811; actives 0.041% (n = 370,000);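 note: potency is the fitted concentration of half-maximal effect; 0% = no-compound wells and -100% = no-enzyme wells; nearly all actives have a fitted effect of over 25% in size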
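20 mM phosphate pH 7.0 + 0.01% (detergent screen) or 0.0001% Triton X-100; 5.3 nM AmpC reagent; cpd preinc 15 min RT; nitrocefin (800 uM stock) to start; A480 q20 s × 4 min; Activity was normalised to no-enzyme and no-compound control wells.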
SARS PLpro yeast – qHTS of Yeast-based Assay for SARS-CoV PLP. Potency, µM (series often up to 32.9 µM), inactives show top-dose activity, positive = growth rescue, usual class: activators. actives 0.19% (n = 330,000). S. cerevisiae expressing SARS-CoV PLpro, growth rescue; calls by dose curve; note: potency is the fitted concentration of half-maximal effect; 0% is about no effect; nearly all actives have a fitted effect of over 55% in size
The depositor's hits bear a star; u = inconclusive; x = no result given; + = active, no number; [ ] = another dose, or the depositor's remark. Unless noted, calls come from the whole dose curve; as a rule, active = well fitted curve in the direction sought with a large enough effect; inconclusive = small, poorly fitted or top-dose-only effect, or another doubt; inactive = no such curve, though single readings can be large; an effect the other way counts as inactive or inconclusive.

SMILES	AMA1 RON2 block	Cycloheximide cs	Shiga inhibitor	AmpC no deterg	AmpC detergent	SARS PLpro yeast
COC(=O)c1ccc2c(c1)c(I)c(-c1ccc(OC)cc1)n2C	x	37.1*	+	x	x	x
COc1cccc(OCCn2cc(C=O)c3ccccc32)c1	8.0%	22.8*	x	-8.8%	u	-3.5%
CCCCCCCCNC(=O)/C(C#N)=C/c1ccc2c(c1)OCCO2	-2.4%	1.6	15.0	-10.3%	u	13.6%
Cc1cccc(OCCCn2c(=O)sc3ccccc32)c1	29.5%	44.1*	60.3*	-24.9%	-4.8%	-19.6%
COC(=O)C(NS(=O)(=O)c1ccccc1Br)C(C)C (centres undefined)	11.3%	-3.1	-11.6	-3.1%	1.1%	-0.2%
CC(=O)CC(=O)Nc1ccc2ccccc2c1	-0.5%	24.2	32.9	8.7%	4.0%	1.1%
COc1ccc(C(=O)CN2C(=O)c3ccccc3C2=O)cc1	18.9%	30.2*	57.6*	-19.6%	-10.4%	1.1%
COc1ccc(CCn2c(C(C)C)nc3c(c(=O)c4ccccc4n3C)c2=O)cc1	-0.2%	-5.2	-7.7	-24.5%	-7.3%	4.6%
COc1ccc(C(=O)NCCSc2ccccc2)cc1OC	20.9%	32.9*	64.1*	-14.0%[2.29 µM]	-13.0%	-0.3%
CCOC(=O)c1ccc(NC(=S)NCCCN2CCCC2=O)cc1	-4.1%	4.1	-5.8	-2.7%	-1.7%	-0.5%
CCc1ccc(/C=C2/Sc3ccccc3N(CC(=O)NCC3CCCO3)C2=O)cc1 (centres undefined)	-3.6%	3.7	19.7	138.4%	u	-10.3%
CCN(CC)S(=O)(=O)c1ccc(NC(=O)c2ccccn2)cc1	14.5%	29.9*	95.7*	-16.0%	-6.3%	-11.9%
CC#CC(=O)N1CCC(n2nccc2NC(=O)c2ccc3c(c2)OCO3)CC1	-6.9%	23.1*	72.3*	-0.9%	-5.4%	2.0%
CCOC(=O)c1cc(C(=O)Nc2sc3c(c2C#N)CCCC3)nn1C	1.8%	1.9	25.2	-11.6%	7.1%	3.0%
NC(=O)Nc1ccccc1C(=O)Nc1ccc2ccccc2c1	7.2%	-1.7	x	-22.2%	-14.8%	-2.6%
O=C(NCc1ccc(Cl)cc1)Nc1ccc(F)cc1	-3.8%	48.7*	28.7	-41.9%	9.0%	0.4%
CCCOc1ccc(CSc2ncn[nH]2)cc1	14.6%	29.9*	67.6*	-12.2%	-17.4%	-4.5%
CCc1ccc(NS(=O)(=O)c2ccc(NC(=O)N3CCCC3)cc2)cc1	x	x	x	x	2.2%	x
O=C(N/N=C/c1ccc(F)c(F)c1)c1cc2c(s1)-c1ccccc1CC2	6.5%	-3.6	-2.4	u	2.5%	-1.7%
O=C(NCCc1ccc(F)cc1)Nc1ccc([N+](=O)[O-])cc1	-12.6%	21.3*	54.1	-32.7%	2.2%	-13.5%
CCn1nnc(NC(=O)c2ccc(C(C)(C)C)cc2)n1	4.8%	36.3*	35.6	0.4%	-11.4%	-3.6%
O=C1c2ccccc2C(Nc2ccccc2)N1c1ccc(Cl)cn1 (centres undefined)	16.7%	70.6*	169.0*	-8.8%	0.2%	6.2%
COc1ccccc1/C=C1/C(=O)N(c2ccc([N+](=O)[O-])cc2)N=C1C	0.9%	-0.8	13.9	-18.1%	u	-5.3%
CCOC(=O)c1ccc(NC(=O)N2CCCCC2)cc1	-3.0%	41.4*	78.5*	-6.2%	1.0%	-7.9%
COc1ccc(N=C2SCC(c3ccccc3)=NN2C)cc1	-15.5%	28.9*	31.9	-16.3%	-0.1%	-1.3%
O=C(Nc1ccncc1)Nc1cccc(Cl)c1	-5.7%	16.3*	20.2	-49.0%	u	-2.0%

Screens deposited in PubChem by National Center for Advancing Translational Sciences (NCATS).
